Assay results from PubChem BioAssay.
Calls of active or inactive are those of the source.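 How the source made its calls, unless noted: active means compounds that lower survival of HCT116 colon cancer cells in the luminescence readout, no numeric limit stated; inactive means the rest.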

Tests used:
[1] = Wnt pathway potentiators raising nuclear beta-catenin – imaging, WNT3A-conditioned medium, mouse C2C12, NPC library, primary screen (AID 1117326; in the data active means nuclear beta-catenin stimulation mostly above about 4.2%, no sharp cut-off; inactive means mostly below about 10%; further: reference of the scale not given here); settings: stronger effect = higher value
[2] = stimulators of insulin release from INS-1E, primary screen, cell-based, 5 mM glucose, NPC library (AID 1117329;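 active means compound raises insulin release from rat beta cells at 5 mM glucose, no numeric limit stated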; further: reference of the scale not given here); settings: rat INS-1E insulin secretion, at 10 µM, stronger effect = higher value
[3] = growth inhibition of GSK3B-pretreated HCT116 cells – cell-based, CellTiter-Glo, 0.2 to 20 µM (AID 1117336;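 active means compounds lowering colon cancer cell viability after pretreatment blocking the GSK3B kinase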); settings: HCT116 viability after GSK3B inhibitor, at 20 µM, stronger effect = higher value
[4] = inhibition of endothelial tube formation, primary screen, imaging, VEGF stimulated, CD31 staining, tube area, NPC library (AID 1117340;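 active means compound that reduces growth-factor-driven endothelial tube area in a mixed cell culture, no cutoff stated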); settings: VEGF-stimulated ADSC/ECFC co-culture, at 10 µM, stronger effect = higher value
[5] = GLP1 release stimulators, primary, NCI-H716, NPC library (AID 1117341;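 active means compound raises GLP1 secretion from the human gut endocrine cells, with no numeric limit stated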; further: reference of the scale not given here); settings: NCI-H716 cells, at 10 µM, stronger effect = higher value
[6] = HCT116 colon cancer cell growth inhibition, primary screen, CellTiter-Glo luminescence, NPC library (AID 1117342); settings: at 20 µM (top of the series)
[7] = reduced SW480 viability measured with CellTiter-Glo, NPC library, primary (AID 1117343;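 active means compounds that lower viability of the colon cancer cells in the luminescence readout, with no numeric limit stated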); settings: CellTiter-Glo luminescence; at 20 µM (top of the series)
[8] = NPC library primary testing for decreased DLD-1 cell viability via CellTiter-Glo (AID 1117346;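 active means compounds that lower survival of DLD-1 colon cancer cells in the luminescence readout, no cutoff given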); settings: DLD-1 viability, CellTiter-Glo luminescence; at 20 µM (top of the series)

CCN(CCO)CCn1c(Cc2ccccc2)nc2c1c(=O)n(C)c(=O)n2C
0%: nuclear beta-catenin stimulation ([1]; stimulation, at 2 µM)
inactive: nuclear beta-catenin stimulation ([1]; at 10 µM) -2% | insulin secretion stimulation [2] 3% | viability decrease [3] -6% | tube area decrease [4] 4.3% | GLP1 secretion stimulation [5] -5.3% | inhibition of viability [6] 6.4% | viability decrease (inhibition) [7] 15.1% | viability decrease (inhibition) [8] 4.2%

CCC(CC)(CNC(=O)CCCO)c1cccc(OC)c1
inactive: nuclear beta-catenin stimulation ([1]; at 10 µM) -1.1% | insulin secretion stimulation [2] 0.4% | viability decrease [3] -15.7% | tube area decrease [4] 11.5% | GLP1 secretion stimulation [5] -1.4% | inhibition of viability [6] -6.33% | viability decrease (inhibition) [7] -5.8% | viability decrease (inhibition) [8] -6.4%
-0.7%: nuclear beta-catenin stimulation ([1]; stimulation, at 2 µM)

CCCCNC(C)(C)[P+](=O)O
inactive: nuclear beta-catenin stimulation ([1]; at 10 µM) -0.8% | insulin secretion stimulation [2] -2.5% | viability decrease [3] -0.6% | tube area decrease [4] -26.4% | GLP1 secretion stimulation [5] -3.9% | inhibition of viability [6] -4.7% | viability decrease (inhibition) [7] 1.4% | viability decrease (inhibition) [8] -4.2%
-0.8%: nuclear beta-catenin stimulation ([1]; stimulation, at 2 µM)

Cc1c(Cl)c(=O)oc2cc(OP(=O)(OCCCl)OCCCl)ccc12
inactive: nuclear beta-catenin stimulation ([1]; at 10 µM) 0.5% | insulin secretion stimulation [2] 4.8% | viability decrease [3] 12.2% | tube area decrease [4] 14.4% | GLP1 secretion stimulation [5] -2.3% | inhibition of viability [6] 35.4% | viability decrease (inhibition) [7] 29.5% | viability decrease (inhibition) [8] 0.8%
0%: nuclear beta-catenin stimulation ([1]; stimulation, at 2 µM)

CCCN(CCC)C(=O)Cc1c(-c2ccc(Cl)cc2)nc2ccc(Cl)cn12
-0.8%: nuclear beta-catenin stimulation ([1]; stimulation, at 2 µM)
inactive: nuclear beta-catenin stimulation ([1]; at 10 µM) -2% | insulin secretion stimulation [2] 11.7% | viability decrease [3] 10.8% | tube area decrease [4] -7.3% | GLP1 secretion stimulation [5] -2.3% | inhibition of viability [6] 49.5% | viability decrease (inhibition) [7] 18% | viability decrease (inhibition) [8] 27.1%

O=C(NC(O)C(Cl)(Cl)Cl)NC(O)C(Cl)(Cl)Cl (configuration not stated)
inactive: nuclear beta-catenin stimulation ([1]; at 10 µM) 0.9% | insulin secretion stimulation [2] 9.2% | viability decrease [3] -2.2% | tube area decrease [4] 1.1% | GLP1 secretion stimulation [5] 0.1% | inhibition of viability [6] 7.9% | viability decrease (inhibition) [7] -28.2% | viability decrease (inhibition) [8] -0.1%
-2.1%: nuclear beta-catenin stimulation ([1]; stimulation, at 2 µM)

CN1CCc2cc(Cl)c(O)cc2[C@H]2c3ccccc3CC[C@@H]21
inactive: nuclear beta-catenin stimulation ([1]; at 10 µM) 1.9% | viability decrease [3] 16.1% | tube area decrease [4] 24.1% | GLP1 secretion stimulation [5] 5.5% | inhibition of viability [6] 28.5% | viability decrease (inhibition) [7] 46.5% | viability decrease (inhibition) [8] 21.2%
active: insulin secretion stimulation [2] 20.2%
2.3%: nuclear beta-catenin stimulation ([1]; stimulation, at 2 µM)

Cc1nnc2n1-c1sc(CCc3ccc(CC(C)C)cc3)cc1C(c1ccccc1Cl)=NC2C (configuration not stated)
active: viability decrease [3] 110% | tube area decrease [4] 48.1% | GLP1 secretion stimulation [5] 20.1% | inhibition of viability [6] 113% | viability decrease (inhibition) [7] 134% | viability decrease (inhibition) [8] 102%
inactive: nuclear beta-catenin stimulation ([1]; at 10 µM) -1% | insulin secretion stimulation [2] 4.1%
3.8%: nuclear beta-catenin stimulation ([1]; stimulation, at 2 µM)
